Data on one compound can be found in PubChem BioAssay AID504433 (National Center for Advancing Translational Sciences (NCATS), 2011).

The nature of this test: Secondary Assay for lipid storage modulators: Cytotoxcity for probe SAR round 2. As to conditions: Drosophila S3 cells viability, CellTiter-Glo ATP luminescence, 24 h; series mostly up to 46.1 µM. From the text: NIH Molecular Libraries Probe Production Centers Network [MLPCN] NIH Chemical Genomics Center [NCGC] MLPCN Grant: 1 R03 MH085686-01 Assay Submitter (PI): Beller, Mathias; Max-Planck-Institut fur Biophysikalische Chemie, Germany. NCGC Assay Overview: Storing lipids as a reservoir for energy or the anabolism of elementary metabolites is a common feature of probably all cells and is conserved from bacteria to humans. The universal cellular lipid storage organelle is the so-called lipid storage droplet (LD). Although ubiquitous, LDs share a simple structure composed of a hydrophobic core that harbors the storage lipids, which is shielded by a droplet-specific phospholipid monolayer to which proteins are attached. The current model of LD biogenesis involves an incorporation of the lipid core into the membrane leaflets of the endoplasmic reticulum (ER) followed by a subsequent budding-like maturation of a LD, which ultimately pinches off. Once released, LD volume can increase by localized lipogenesis or fusion of existing droplet. Storage lipids are re-mobilized enzymatically by lipase activity. […]
Assay Protocol Summary: Cytotoxcity assay was performed with embryonic Drosophila S3 cells (Bloomington Drosophila Genomics Resource Center [DGRC]). […] Luminescence was detected on the Perkin Elmer ViewLux.
A general note: Cellular ATP, detected with luciferase, serves as a proxy for viable cell number.

Results filed as inconclusive are left out. Calls of active or inactive are those of the source. Calls follow the shape of the dose curve; as a rule, active = well fitted inhibition curve with a large enough effect; inconclusive = small, poorly fitted or top-dose-only effect; inactive = flat fitted curve, though single readings scatter.

Take `CCC/C=C/C/C=C/C=C/C=N/NN=O`: the result was inactive.
